# Experimental data taken from ChEMBL document CHEMBL3988442, “University of Dundee, Small-Polar-MMV Screening Library” (2021).
# Biological target: AMP-activated protein kinase, AMPK (Homo sapiens) (UniProt P54646+O43741+P54619+Q9UGJ0+Q9Y478+Q13131+Q9UGI9)
# Assay: AMP-dependent Kinase enzyme assay. An in vitro enzyme assay that detects ADP turnover that is directly proportional to AMPK activity. This uses naive AMPK that is activated during the assay with MK-8722
# Type: functional
# Set-up: scale not given: direction of the effect not stated beside the values
# Conditions: 30 µM
row,Compound,Percent Effect [%]
1,Cc1nnc(SCCCNc2cc(C3CC3)ncn2)s1,15.2
2,COc1cc(CN(C)[C@@H]2COC[C@H]2c2ccc(F)cc2)cc(OC)c1,-11.5
3,O=C(NCc1cccnc1N1CCCCC1)c1ccc2cc[nH]c2c1,1.26
4,CCOc1ccc(CN(C)C(=O)c2nc(N3CCCC3)ncc2Cl)cc1,-1.93
5,CC(=O)Nc1ccc(CNC(=O)CNCc2snnc2C)cc1,-1.84
6,CCOc1ccccc1CCC(=O)Nc1c(C)nn(C)c1C,8.9
7,CCCN1CCC(CC(=O)NCCc2nc(C)cc(C)n2)CC1,6.07
8,O=C(CNc1ccc(OC2CCOC2)cc1)NCc1cccs1 (centres undefined),9.41
9,CCC(=O)Nc1cccc(OCC(=O)N2C[C@H]3CC[C@H]2C3)c1,-10.8
10,CN(C)c1ncccc1CNC(=O)CCNc1ncccn1,-6.85
11,CC(=O)c1cccc(OC(C)C(=O)Nc2cnn(CCN(C)C)c2)c1 (centres undefined),-0.8
12,CC(NCc1cnc(N2CCOCC2)s1)c1ccc(Cl)s1 (centres undefined),9.15
13,CCc1cnc(CNC(=O)NCCc2ccc(O)cc2)s1,47.9
14,CC(=O)Nc1ccc(-c2ccccc2NC(=O)CN)cc1,17.8
15,Cn1nnnc1SCC1(O)CCCCC1,32.1
16,CC1(C)CN(c2cc(C3CC3)ncn2)C[C@]1(C)O,30.7
17,CCn1cnnc1CNC(=O)N1CCOC(c2ccccc2Cl)C1 (centres undefined),0.771
18,CC(C)(C)NC(=O)CNc1ncccn1,91.2
19,CCOCCN1CCN(c2ncccc2C#N)CC1CC (centres undefined),4.43
20,CN(Cc1cnccn1)c1cncc(Br)c1,3.25

row,Compound,Percent Effect [%]
1,COCC1CCN(C(C(=O)O)c2c(F)cccc2OC(C)C)CC1 (centres undefined),5.46
2,O=C(O)[C@H]1C[C@@H](C(=O)NCc2ccncc2)CN(Cc2ccccc2)C1,-3
3,NC(=O)CCC1CCCN(Cc2cnc(N3CCCCC3)nc2)C1 (centres undefined),7.08
4,CCC1COCCN1C(=O)NCc1nccn1CCc1ccccc1 (centres undefined),-3.33
5,CCC(C)NC(=O)Nc1cccc(OCC#N)c1 (centres undefined),-0.326
6,CCOc1cc(NC(=O)N2CCOC3(CCC3)C2)ccc1C,-1.23
7,Cc1cccc(C)c1Nc1noc2c1CN(C(=O)c1cn(C)cn1)CC2,17.2
8,CCn1c(C2CCNCC2)nn(CCn2cncn2)c1=O,3.82
9,NC(=O)C1CCCN(Cc2ccc(C(=O)Nc3cnns3)cc2)C1 (centres undefined),5.32
10,CCc1ncc(C(=O)NCCN2CCNC2=O)cn1,0.385
11,CCn1cnnc1CCNc1nc(C)cc(C)c1C#N,-7.29
12,Cn1cncc1C(=O)N1CCCC(c2ccn[nH]2)C1 (centres undefined),-5.31
13,COc1ccc(-c2cnc(CN(CC(N)=O)C3CCCC3)o2)cc1,-2.59
14,Cc1cc(C(=O)NC(C)CC(=O)c2ccco2)[nH]n1 (centres undefined),2.92
15,Cc1ccccc1C(=O)NC[C@@H]1CCN(C(=O)c2cccn2C)C[C@H]1O,-3.19
16,CC(=O)N[C@@H]1CN(C(=O)c2cccc(C)c2)C[C@H]1O,8.23
17,Cn1ncnc1NCc1ccccc1Cl,1.77
18,Cc1ccc(S(=O)(=O)N(CCO)C2CC2)cc1N(C)C,-7.34
19,CCCn1ncc(C(=O)N2CCCC(OCc3ccccn3)C2)c1C (centres undefined),-1.18
